Bioassay records as filed in PubChem.
HPGD block: qHTS Assay for Inhibitors of HPGD (15-Hydroxyprostaglandin Dehydrogenase). 15-hydroxyprostaglandin dehydrogenase [NAD(+)] (Homo sapiens), P15428. purified HPGD, NADH fluorescence kinetic, PGE2 substrate. Potency, µM, for inactives: at the highest dose activity change, negative = inhibition, most hits filed as inhibitors. actives 4.3% (n = 150,000). AID 894, 2007; active = well fitted inhibition curve with a large enough effect, not every such curve was filed as active; inconclusive = small, poorly fitted or top-dose-only effect, or another doubt; inactive = no such curve, though single readings can be large or run the other way; note: potency is the fitted concentration of half-maximal effect; % is set by controls: 0 for no effect and ±100 for the full control effect
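NADH formation kinetics: reaction with 30 uM PGE2 and 1 mM NAD+ (final), 20 nM enzyme, Tris-HCl pH 8 with Tween 20, after 15 min compound preincubation at room temperature. Fluorescence change, last versus first of five reads.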
RGS12 GoLoco inh: qHTS Assay for Inhibitors of RGS12 GoLoco Motif Activity (Red Fluorophore); AID 880, 2007; actives 0.44% (n = 230,000); Potency, µM (titrated, usually from 61.6 µM), for inactives: top-dose activity, negative = inhibition, usual class: inhibitors; Gai1:RGS12 GoLoco peptide FP, rhodamine, 10 min; Guanine nucleotide-binding protein G(i) subunit alpha-1 (Homo sapiens), P63096; active = well fitted inhibition curve with a large enough effect, not every such curve was filed as active; inactive = no such curve, though single readings can be large or run the other way; note: potency is the fitted concentration of half-maximal effect; % is set by controls: 0 for no effect and ±100 for the full control effect; nearly all actives have a fitted effect of over 30% in size
PNC inhibitor: High Content Assay for Compounds that inhibit the Assembly of the Perinucleolar Compartment; PC3M PTB-GFP, PNC prevalence imaging, 16 h; hits give low values; activity change (PNC), negative = inhibition, % at 10 µM; actives 3.1% (n = 140,000); AID 2417, 2010;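 active = readout at or below -70, meaning at least 70% loss of cells showing the perinucleolar compartment, a nuclear body marking cancer cells; inconclusive = readout between -30 and a set limit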;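 note: plate controls were DMSO wells for no effect and camptothecin positive control wells for full effect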
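Read-out is percentage of cells bearing a perinucleolar compartment, from automated 20x imaging of fixed, Hoechst-stained PC3M PTB-GFP cells. Cells were seeded 4 h, then exposed 16 h to compound (23 nl of library stock) in duplicate plates.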
HTT aggregate: qHTS Multiplex Assay to Identify Dual Action Probes in a Cell Model of Huntington: Aggregate Formation (GFP); actives 1.1% (n = 220,000); Potency, µM (doses to about 46.1 µM), for the others: at the highest dose activity change, negative = inhibition, hits mostly inhibitors; PC12 HttQ103-GFP aggregates, Acumen cytometry, 40 h; AID 1688, 2009; note: potency is the fitted concentration of half-maximal effect; % is set by controls: 0 for no effect and ±100 for the full control effect; nearly all actives have a fitted effect of over 60% in size
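PC12/HTTQ103-GFP, ecdysone-inducible; teb 100 nM; cpd qHTS titration; GFP aggregates read on laser cytometer, Ex 488/Em 500-530 nm.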
HTT ATP protect: qHTS Multiplex Assay to Identify Dual Action Probes in a Cell Model of Huntington: Cytoprotection (ATP); PC12 HTT-Q103 induced, cytoprotection, ATP luminescence, 40 h; Potency, µM (highest dose often 56.4 µM), without a hit: cytoprotection (ATP increase), usual class: activators; actives 0.14% (n = 230,000); note: potency is the fitted concentration of half-maximal effect; % of control where 0% means no effect; nearly all actives have a fitted effect of over 45% in size
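Rat PC12, Q103 Htt exon1-GFP fusion, ecdysone promoter; tebufenozide inducer 100 nM final; compound titration; qHTS, 1500 cells/well; ATPlite luminescent read.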
ALDH1A1 inh: qHTS Assay for Inhibitors of Aldehyde Dehydrogenase 1 (ALDH1A1); Purified ALDH1A1, NADH fluorescence, propionaldehyde substrate; AID 1030, 2008; Potency, µM (titrated, usually from 75.3 µM), for inactives: at the top dose activity, negative = inhibition, most hits filed as inhibitors; actives 7.3% (n = 220,000); Aldehyde dehydrogenase 1A1 (Homo sapiens), P00352; active = well fitted inhibition curve with a large enough effect, not every such curve was filed as active; inconclusive = small, poorly fitted or top-dose-only effect, or another doubt; inactive = no such curve, though single readings can be large or run the other way;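 note: potency is the fitted concentration of half-maximal effect; plate controls were no enzyme wells and a reference inhibitor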
Target sequence (P00352 whole entry, looked up): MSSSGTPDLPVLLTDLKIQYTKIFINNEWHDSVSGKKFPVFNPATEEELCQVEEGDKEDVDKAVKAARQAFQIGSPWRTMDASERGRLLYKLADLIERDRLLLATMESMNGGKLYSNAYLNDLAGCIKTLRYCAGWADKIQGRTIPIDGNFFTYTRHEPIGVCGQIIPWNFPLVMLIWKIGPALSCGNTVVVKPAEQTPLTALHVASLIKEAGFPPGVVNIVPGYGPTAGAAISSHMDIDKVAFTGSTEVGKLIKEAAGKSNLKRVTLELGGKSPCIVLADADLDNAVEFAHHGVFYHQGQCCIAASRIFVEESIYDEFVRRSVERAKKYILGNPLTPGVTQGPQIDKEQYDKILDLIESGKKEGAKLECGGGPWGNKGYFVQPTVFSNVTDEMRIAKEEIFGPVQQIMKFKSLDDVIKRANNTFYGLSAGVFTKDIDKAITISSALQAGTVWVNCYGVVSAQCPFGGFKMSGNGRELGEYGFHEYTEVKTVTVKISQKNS
An asterisk follows results filed as active; ? = inconclusive; . = no result shown; [ ] = remark or other dose. This is a sample that favours compounds with a hit; in the whole collection about 11% have one here. Unless noted, calls come from the whole dose curve; as a rule, active = well fitted curve in the direction sought with a large enough effect; inconclusive = small, poorly fitted or top-dose-only effect, or another doubt; inactive = no such curve, though single readings can be large; an effect the other way counts as inactive or inconclusive.

SMILES	HPGD block	RGS12 GoLoco inh	PNC inhibitor	HTT aggregate	HTT ATP protect	ALDH1A1 inh
Cc1ccc(SC(=O)c2c([N+](=O)[O-])c(C)nn2C)cc1	.	5.2%	.	-1.4%[9.22 µM]	-12.5%[10 µM]	.
CCOC(=O)Nc1nc(-c2ccccc2)c(C)s1	-19.5%	-5.8%[14.2 µM]	.	.	-13.8%[10 µM]	?
CCN(CC)c1ccc(/C=N/N2CCN(c3ccccn3)CC2)cc1	.	0.3%	.	-8.2%[9.22 µM]	-5.2%[10 µM]	22.4µM*
Cc1ccc(C)c(Cn2c(=O)n(-c3ccc(CC(=O)NCc4ccco4)cc3)c(=O)c3sccc32)c1	-7.6%	-0.1%	-9.4	14.1%	10.4%[10 µM]	11.3%
CN(C(=S)Nc1ccc(Oc2ccccc2)cc1)c1ccc(O)cc1	?	-35.5%	?	-3.5%	.	2.24µM*
Nc1ncnc2c1ncn2[C@H]1O[C@@H](CO)[C@@H](O)[C@H]1N	-11.3%	-4.8%[14.2 µM]	.	.	-13.0%[10 µM]	5.2%[13.5 µM]
CC1(C(=O)NCc2ccccn2)C=CCN1C(=O)c1ccccc1 (stereo not given)	-9.8%	10.3%	-118.9*	22.8%	-1.6%	3.7%
O=C1C2C3C=CC(c4ccccc4)(C2C(=O)N1c1cccc(Cl)c1)C1C(=O)N(c2cccc(Cl)c2)C(=O)C31 (stereo not given)	-17.0%	-4.7%	18.5	0.2%	-9.0%[1.9 µM]	?
O=C(NCc1ccccc1Cl)C1CCN(C(=O)c2sccc2-n2cccc2)CC1	-4.6%	-1.2%	60.2	-10.2%	1.7%	1.41µM*
COc1ccc(/C=N/N2CCOCC2)cc1OCc1ccccc1	.	-13.0%	.	-7.0%	-4.2%	?
COC(=O)C(C(=O)OC)C1c2ccccc2C=C(C)N1C(=O)OC (stereo not given)	-7.3%	3.4%[14.2 µM]	.	.	5.4%[10 µM]	11.0%[13.5 µM]
COc1ccc(CN2C(=O)C(O)(CC(=O)c3ccc4c(c3)OCO4)c3ccccc32)cc1OC (stereo not given)	-5.8%	11.2%	24.1	-8.1%[1.84 µM]	3.7%	4.47µM*
COc1ccc2c(c1)sc1nc(-c3ccccc3)cn12	-17.5%	5.8%	-96.2*	4.4%	-131.7%	-11.0%
N#C/C(=C\c1cn(Cc2ccc(C#N)cc2)c2ccccc12)C(=O)NCc1cccs1	-6.5%	-1.3%	-116.4*	?	1.4%[10 µM]	-2.4%
O=C1NC2(CCCc3ccccc32)C(=O)N1Cc1nnc(-c2ccccc2Br)o1 (stereo not given)	-27.6%	9.5%	-82.8*	-25.0%	-7.8%[10 µM]	?
CCn1c(N)c(C(=O)Nc2ccccc2C(=O)OC)sc1=S	25.1µM*	19.6%	-11.1	8.0%	-15.2%	28.2µM*
Cc1ccc2ncccc2c1[N+](=O)[O-]	-16.3%	-7.2%	-7.4	-13.0%	15.3%[10 µM]	-3.6%
CC#CCN1c2ccccc2[C@]23C[C@@H](C(=O)OC)N(S(=O)(=O)c4ccc(C(F)(F)F)cc4)C2=NC(C(=O)OC)=C(C(=O)OC)[C@H]13	1.9%	3.4%[14.2 µM]	.	.	-12.4%[10 µM]	1.8%[13.5 µM]
COc1ccc(CNC(=O)C/C(C)=N/NC(=O)c2cnccn2)cc1	.	0.3%	.	.	.	-2.0%
O=C(COc1ccc(Cl)cc1)NCc1nnc(SCC(=O)N2CCCCCC2)o1	.	2.9%	.	18.1%	-14.4%	-1.4%
COc1cccc(/C=C/C(=O)OCC(=O)Nc2ccc(S(=O)(=O)N3CCCC3)cc2)c1	?	57.5%	42.9	-4.5%	5.1%[10 µM]	7.08µM*
COc1ncc2nc(-c3cccs3)c(=O)n(C)c2n1	.	-5.6%	.	.	11.4%	?
O=c1c2ccccc2nc(SCc2ccccc2)n1CC1CCCO1 (stereo not given)	.	-9.0%	.	?	15.3%[10 µM]	.
Cc1ccc(C(=O)N2CCSCC2)cc1	0.282µM*	5.2%	-21.0	13.5%[9.22 µM]	?	0.4%
Cc1cccc(NC2=C/C(=N/S(=O)(=O)c3cccs3)c3ccccc3C2=O)c1	-13.1%	19.2%	-97.0*	14.3%	.	-1.4%
O=C(O)c1cnc2ccccc2n1	?	-10.5%	22.1	-6.2%	0.4%	25.1µM*
COC(=O)C1=C(C)N(Cc2ccccc2)[C@]23O[C@](C(=O)OC)(C(=O)N2C1c1ccccc1)C1C(=O)N(C)C(=O)C13 (stereo not given in full)	.	.	.	.	-7.1%[10 µM]	0.0%[13.5 µM]
